Assay outcomes from PubChem.
Only some compounds are listed: those with a hit (about 2.4% of all), similar ones and a draw of the others.
WRN helicase inh = inhibitors of human WRN helicase; AID 651768; Potency, µM (series often up to 114 µM), usual class: inhibitors; WRN helicase unwinding, fluorescent forked duplex, kinetic; 360,000 compounds, 0.46% hits; Q14191; also: nearly all actives have a fitted effect of over 55% in size
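Screening of the MLSMR collection measured strand separation of a quenched forked DNA duplex (100 nM) by 20 nM WRN with 2 mM ATP, all final. Compounds were preincubated with enzyme 15 min at room temperature.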
POLI inh = DNA polymerase iota (human) inhibition; 390,000 compounds, 1% hits; Potency, µM (series often up to 115 µM), usual class: inhibitors; Q9UNA4; Pol iota fluorescent replication assay, 10 min
Target sequence (Q9UNA4 whole entry, looked up): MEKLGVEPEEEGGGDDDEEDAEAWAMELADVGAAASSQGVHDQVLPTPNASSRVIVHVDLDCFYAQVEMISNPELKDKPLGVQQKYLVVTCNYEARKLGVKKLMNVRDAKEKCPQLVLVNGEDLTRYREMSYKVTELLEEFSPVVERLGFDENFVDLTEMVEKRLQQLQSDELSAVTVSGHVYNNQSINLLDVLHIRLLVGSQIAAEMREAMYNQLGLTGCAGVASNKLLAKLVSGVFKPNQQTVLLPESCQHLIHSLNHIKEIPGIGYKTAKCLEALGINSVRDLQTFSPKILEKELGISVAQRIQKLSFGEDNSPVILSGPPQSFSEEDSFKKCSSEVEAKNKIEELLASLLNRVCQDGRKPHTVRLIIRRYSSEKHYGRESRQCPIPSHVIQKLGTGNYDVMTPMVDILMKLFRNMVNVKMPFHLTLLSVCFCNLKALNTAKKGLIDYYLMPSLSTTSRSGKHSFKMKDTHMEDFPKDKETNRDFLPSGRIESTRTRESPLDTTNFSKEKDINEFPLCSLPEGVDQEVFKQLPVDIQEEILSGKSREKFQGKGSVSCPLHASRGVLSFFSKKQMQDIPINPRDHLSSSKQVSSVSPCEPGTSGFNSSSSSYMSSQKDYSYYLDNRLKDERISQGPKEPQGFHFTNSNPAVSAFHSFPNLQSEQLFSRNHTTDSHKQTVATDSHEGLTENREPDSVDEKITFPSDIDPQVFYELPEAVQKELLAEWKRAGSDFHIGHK
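Pol iota at 10 nM preincubated 15 min with compounds at room temperature; reaction started with fluorescent substrate, 50 nM final. Fluorescence read kinetically at 0 and 10 min; buffer-only wells as negative control.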
POLB inh = inhibitors of human DNA polymerase beta | P06746 | Pol beta primer extension/strand displacement, fluorescence kinetic | Potency, µM (top dose mostly 114 µM), usual class: inhibitors | 340,000 compounds, 1.3% hits
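10 nM enzyme + cpd, 15 min RT; start with substrate 50 nM final; read 0 min and after 10 min RT. Corrected, normalized data; 4-parameter Hill curve fit.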
POLK inh = inhibitors of human DNA polymerase kappa. AID 588579. Potency, µM (series often up to 107 µM), hits mostly inhibitors. 400,000 compounds, 0.53% hits. purified Pol kappa, fluorescent DNA synthesis assay, 10 min. Q9UBT6
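10 nM Pol kappa was preincubated with compounds for 15 min at room temperature. Reaction started with 50 nM (final) substrate. Fluorescence read kinetically at 0 and 10 min.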
Pol eta inh = DNA polymerase eta (human) inhibition; recombinant Pol eta, fluorescent DNA replication assay; Potency, µM (doses to about 114 µM), usual class: inhibitors; 390,000 compounds, 1.2% hits
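Pol eta at 10 nM preincubated with compounds 15 min at room temperature; reaction started with fluorescent substrate (50 nM final) and read kinetically at 0 and 10 min.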
FEN1 inh = inhibitors of human flap endonuclease 1. Recombinant FEN1 flap cleavage, fluorescence, 15 min. Potency, µM (titrated, usually from 114 µM), actives largely listed as inhibitors. 390,000 compounds, 0.35% hits. AID 588795; also: nearly all actives have a fitted effect of over 65% in size
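FEN1 at 10 nM preincubated with compounds 15 min at room temperature, then flap DNA substrate added at 50 nM final. Signal read at 0 and 15 min; concentration-response fitted with four-parameter Hill equation.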
A number is an active result; 0 = inactive; ? = inconclusive; - = no result shown; ! = not confirmed by another sample; [ ] = remark or other dose. Calls follow the shape of the dose curve; as a rule, active = well fitted curve in the direction sought with a large enough effect; inconclusive = small, poorly fitted or top-dose-only effect, or another doubt; inactive = no such curve, though single readings can be large; an effect the other way counts as inactive or inconclusive.

SMILES	WRN helicase inh	POLI inh	POLB inh	POLK inh	Pol eta inh	FEN1 inh
O=C(NNC(=O)c1cc2cc3ccccc3nc2s1)c1cccc(C(F)(F)F)c1	0	?	22µM	?	?	0
COc1ccc(/C=C2/CCC(CN3CCOCC3)C2=O)cc1 (configuration not stated)	14µM	?	-	0	?	0
O=c1oc2cc([N+](=O)[O-])ccc2nc1/C=C(O)/C=C/c1ccccc1	-	-	0	-	-	-
CCNC(=O)[C@@H]1CCCN1C(=O)[C@H](CCCN=C(N)N)NC(=O)[C@H](CC(C)C)NC(=O)[C@@H](Cc1c[nH]c2ccccc12)NC(=O)[C@H](Cc1ccc(O)cc1)NC(=O)[C@H](CO)NC(=O)[C@H](Cc1c[nH]c2ccccc12)NC(=O)[C@H](Cc1cnc[nH]1)NC(=O)[C@@H]1CCC(=O)N1	-	-	-	0[19.4 µM]	-	-
CCCSc1nc2sc3c(c2c(=O)n1-c1ccc(C)c(Cl)c1)CCN(C(C)=O)C3	-	?	?	0	79.4µM	0
Cc1ccc(CNC(=O)c2ccc(-n3c(C)cc4c3CCCC4)cc2)cc1	-	0	0	0	0	0
CCc1ccc([C@@H]2CC=C(C(=O)O)[C@H](c3ccc(C(C)(C)C)cc3)N2S(=O)(=O)c2ccc(C)cc2)cc1	?	0	-	0	32µM	?
CC(=O)Nc1cccc(NC(=O)CSc2ncc(-c3ccccc3)[nH]2)c1	0	?	14.1µM	0	0	0
CSc1ccc(C2C(C#N)=C(N)Oc3cc4c(cc32)OCO4)cc1 (configuration not stated)	0[11.6 µM]	0	0	89.1µM	0	0
Cn1nc([N+](=O)[O-])nc1S(C)(=O)=O	0	?	89µM	?	0	0
COc1ccc(C#Cc2cnc(Cl)c3cncnc23)cc1OC	-	0	-	0	-	0
CN(C)S(=O)(=O)c1ccc(C(=O)OCC(=O)c2csc(N3CCCCC3)n2)cc1	0[11.6 µM]	?	-	0	79µM	0
CC1(C)OC(=O)C2(Cc3c(F)cccc3N3CCCC32)C(=O)O1 (configuration not stated)	-	?	-	0	-	0
Cc1c(Br)cc(C(=O)NCc2ccco2)c(C)c1C	0	?	22.4µM	0	?	0
Clc1ccc2c(ccc[n+]2CCC2CCCCC2)c1	-	?	-	0	-	0
O=C(OCc1cc(=O)n2nc(-c3cccs3)sc2n1)c1ccccc1Br	-	?	20µM	0	79µM	0
O=C(COC(=O)C12CC3CC(CC(O)(C3)C1)C2)NCc1ccco1	-	0	-	0	-	0
O=C(O)c1ccccc1N/N=C/c1cc(Br)cc(Br)c1O	0	?	?	0	79µM	?
CCCN1CCN(CCCNC(=O)c2ccc3c(c2)sc2nc(-c4ccc(OCC)cc4)cn23)CC1	-	79µM	?	0	0	0
O=c1c(Cl)c(Cl)cnn1Cc1nnc(-c2ccc(Cl)cc2)o1	0[11.6 µM]	40µM	40µM	0	50µM	0
CCCC[C@@H]1CCCO[C@@](C(=O)NCc2ccccc2)(C(F)(F)F)C1	-	0	-	0	-	0
Oc1ccc(N=C/C=C/c2ccc(Br)cc2)cc1-c1nc2ccccc2s1	-	-	12.6µM	-	-	-
COc1ccccc1NC(=O)Nc1ccnn1C1CCN(C(=O)c2cscn2)CC1	0	32µM	0	40µM	0	45µM
O=C1Nc2ccccc2C1Cc1ccccn1 (configuration not stated)	0	0	0	0	0	0
Cc1cc(OCC(=O)Nc2cc(-c3nc4ncccc4o3)ccc2C)ccc1Cl	-	0	0	0	79µM	0
SMILES	WRN helicase inh	POLI inh	POLB inh	POLK inh	Pol eta inh	FEN1 inh
COc1ccc2c(c1)c(=O)oc1cc3oc(C)c(C)c3cc12	-	-	25µM	-	-	-
O=C(NCCN1CCN(c2ccccc2)CC1)C1(S(=O)(=O)c2ccc(Cl)cc2)CC1	0	0	0	0	0	0
COc1ccccc1NC(=O)CCn1cnc2ccccc2c1=O	-	89µM	?	0	-	0
CC1CC2(C)Oc3ccccc3C3OCC1(COC(=O)Nc1ccccc1)C(C)C32 (configuration not stated)	-	-	-	0[19.4 µM]	-	-
O=C(O)C1(C(=O)O)CCCC1	0	0	-	0	0	0
COc1cc2c(NC3CCN(C)CC3)nc(N3CCCCC3)nc2cc1OCCOCCN(C)C	-	50µM	-	0	-	?
COC(=O)CSc1nc2c(c(-c3ccc(O)cc3)c1C#N)CCCC2	0	0	0	0	0	0
O=C1c2ccccc2C(=O)N1c1ccccn1	-	0	-	0	-	0
Cc1nn(CCCC(=O)NCc2ccc(F)cc2)c(C)c1[N+](=O)[O-]	0	0	?	0	0	0
Cc1ccc(NC(=O)COC(=O)c2ccc3c(c2)NC(=O)C2CCCN32)cc1 (configuration not stated)	0	7.9µM	0	0	0	0
CCCCOC(=O)C1=C(C)NC(=O)NC1c1ccc([N+](=O)[O-])s1 (configuration not stated)	0	89µM	0	?	0	0
Cc1ccc(S(=O)(=O)NCCC(=O)NC2CCCCC2C)cc1 (configuration not stated)	0	0	-	0	0	0
CCC(C(=O)C(C)C(O)C(C)CCc1ccc(C)c(O)c1C(=O)O)C1OC(CC)(C2CC[C@@](O)(CC)C(C)O2)CC1C (some centres not stated)	-	-	-	0	-	-
CCC1=C[C@@H]2CN(C1)Cc1c([nH]c3ccccc13)[C@@](C(=O)OC)(c1cc3c(cc1OC)N(C)[C@H]1[C@@](O)(C(=O)OC)[C@H](OC(C)=O)[C@]4(CC)C=CCN5CC[C@]31[C@@H]54)C2	-	0	-	0	-	0
Cc1ccccc1C(=O)Nc1ccccc1C(=O)N1CCC(C)CC1	0	0	0	0	0	89µM
O=C(CCS(=O)(=O)c1ccccc1)Nc1nnc(C(F)(F)F)s1	0	0	50.1µM	0	0	0
O=C(Nc1ccc2c(c1)C(=O)NC2=O)c1cccc(C(F)(F)F)c1	0	?	79µM	0	0	0
Cn1c(SCC(=O)NCc2ccco2)nnc1-c1ccc(S(=O)(=O)N2CCOCC2)cc1	0	100µM	?	0	?	0
CC(=O)Nc1ccc(SCCN2CCN(CC(C)C)CCC2=O)cc1	-	0	-	0	-	0
Cc1ccc(S(=O)(=O)Cc2ccc(C(=O)NCc3ccc4c(c3)OCO4)o2)cc1	0	?	5.6µM	?	0	0
CN(C)c1ccc(C=c2c3ccccc3n3c2cc(-c2ccc(Cl)cc2)[n+]3C)cc1	28µM	?	-	0	?	22µM
COc1cccc(Cn2c(=O)n(Cc3ccco3)c(=O)c3oc4ccccc4c32)c1	-	0	0	0	0	0
